Screens (PubChem BioAssay)
TAG inh – inhibitors of triacylglycerol accumulation. H9c2 cells, Nile Red lipid (TAG) fluorescence; cells loaded with 200 µM oleic acid. inhibition, % at 12.5 µM. actives 0.66% (n = 230,000);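 active means pattern-corrected inhibition of lipid staining of at least 50% with the nuclear-stain viability signal not falling by more than 50%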;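 further: 0% = DMSO wells and 100% = triacsin C control wells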
CHT inh – human CHT choline transport inhibition | Q9GZV3 | CHT-expressing cells, membrane potential dye, choline response; hits give low values | B-score at 10 µM | actives 0.86% (n = 310,000) | AID 488975;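 active means B-score over 3 SD under the library average, and starting fluorescence ratio not unusually high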;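 further: choline stimulus applied at its EC90 after an EC20 pre-addition; B-score computed on integrated fluorescence ratio after choline addition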
CHT PAM – human CHT allosteric activation. Q9GZV3. CHT-expressing cells, membrane potential dye, choline EC20; hits give high values; LV-AA mutant CHT in HEK293 cells. B-score at 10 µM. actives 0.49% (n = 310,000). AID 488977;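 active means initial fluorescence not abnormally high and integrated response B-score, plate-corrected, over 3 SD above library mean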
Kir21 inh – blocks the mouse Kir2.1 inward-rectifier potassium channel. P35561. HEK293-Kir2.1, FluxOR thallium flux fluorescence; hits give low values. B-score at 10 µM. actives 0.85% (n = 310,000);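 active means fluorescence ratio B-score at or below minus 3 SD of library scores, with starting-brightness B-score within 2 SD, cut at about -4.2 in these data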;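 further: channel flux triggered by added potassium and thallium sulfate stimulus; B-score of peak minus minimum fluorescence over baseline after thallium stimulus; more negative B-score means stronger Kir2.1 block with less thallium influx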
Target sequence (P35561 whole entry, looked up): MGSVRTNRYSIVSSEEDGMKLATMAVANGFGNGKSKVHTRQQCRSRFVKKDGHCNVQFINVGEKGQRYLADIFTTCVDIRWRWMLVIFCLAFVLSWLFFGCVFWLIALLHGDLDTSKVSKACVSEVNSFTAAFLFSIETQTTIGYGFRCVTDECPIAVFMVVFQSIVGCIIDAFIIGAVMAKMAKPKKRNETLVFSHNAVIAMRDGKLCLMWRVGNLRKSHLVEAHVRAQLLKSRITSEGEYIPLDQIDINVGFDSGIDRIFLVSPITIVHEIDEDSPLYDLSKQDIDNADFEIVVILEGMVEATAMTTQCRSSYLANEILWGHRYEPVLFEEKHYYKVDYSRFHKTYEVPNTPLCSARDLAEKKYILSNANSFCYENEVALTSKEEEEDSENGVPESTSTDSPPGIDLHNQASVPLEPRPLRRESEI
TAG conf – confirmation of triacylglycerol accumulation inhibitors. shares compounds with TAG inh. H9c2 lipid accumulation, Nile Red fluorescence; cells loaded with 200 µM oleic acid. inhibition, % at 12.5 µM. actives 71% (n = 990). AID 651629;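 active means mean inhibition across replicates of 40% or more; inactive means mean inhibition below 40%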;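 further: plate controls were DMSO only wells for no effect and Triacsin C treated wells for full effect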
Active calls of the source: *; i = inactive; nt = not tested or not shown; ! = a repeat was not active. Shown are actives, neighbours in structure and some others; about 2% of the full set was active somewhere.

SMILES | TAG inh | CHT inh | CHT PAM | Kir21 inh | TAG conf
O=C(Nc1ccc(-c2csc(Nc3ccc(Cl)cc3)n2)cc1)c1cc([N+](=O)[O-])cc(C(F)(F)F)c1 | 51* | i | i | 0.11 | 57*
Cc1ccsc1-c1nc(C(N)=O)c2[nH]c(=O)n(-c3ccc(Cl)cc3)c2n1 | 57* | i | i | -2.7 | 42*
C=CCn1c(C)c(C(C)=O)c(N2CCCC2)nc1=S | 14 | i | i | 0.84 | nt
Cn1c(CSc2ccccc2)c(C#N)c2ccccc21 | nt | i | i | 0.36 | nt
Cc1ccc(C)c(N2CCN(S(=O)(=O)c3cc4c(cc3Cl)NC(=O)CO4)CC2)c1 | 6 | i | i | 1.4 | nt
N#CCCN1CCN(C(=S)c2ccc(-c3cc(Cl)ccc3Cl)o2)CC1 | -9 | i | i | 1.2 | nt
COc1cccc(-n2nc(C(N)=O)c(O)cc2=O)c1 | -8 | i | i | 1.4 | nt
CSc1nc(N)c(C(=O)N(c2ccccc2)c2ccccc2)s1 | -12 | nt | nt | nt | nt
COc1ccc(Cl)cc1NC(=O)CSc1nnc(COc2ccccc2)n1N | 54* | i | i | 2.5 | 30
COc1cc(NC(=O)c2csc(N)n2)cc(C(=O)Nc2cccc(C(F)(F)F)c2)c1 | 59*! | i | i | 0.36 | 50*
CC(C)Oc1cccc(C(=O)C2CCCN(Cc3cccn3-c3ccccn3)C2)c1 (configuration not stated) | -2 | i | i | -2.9 | nt
O[C@@H]1COC(Nc2ccc(N=Nc3ccccc3)cc2)C[C@@H]1O (some centres not stated) | nt | i | i | 0.08 | nt
O=c1c2c(-c3ccc([N+](=O)[O-])cc3)csc2nc2n1CCCCC2 | 13 | i | i | -2.5 | nt
COc1cc(C)c2sc3ccccc3c(=O)c2c1NCCN(C)C | 70* | nt | nt | nt | 64*
Cc1[nH]c2ccccc2c1C(c1ccccn1)N1CCC(C)CC1 (configuration not stated) | 51* | i | i | -2.1 | 55*
C[C@@H]1CN[C@H](CCO)/C1=C\c1ccccc1 | -5 | nt | nt | nt | nt
CCCCCC(/C=N/Nc1ccc(S(=O)(=O)N2CCOCC2)cc1[N+](=O)[O-])=C\c1ccccc1 | 59* | i | i | 0.13 | 63*
CCCSc1nc(SCC(=O)NCc2ccccc2)c2c3c(sc2n1)COC(C)(CC)C3 (configuration not stated) | 63* | i | i | -1.2 | 48*
Cc1cccc2sc(NC(=O)C3CCCN(S(=O)(=O)c4cccc5nonc45)C3)nc12 (configuration not stated) | 54* | i | i | 0.24 | 74*
COc1cccc(CN2CCC(C(=O)Nc3ccc(Oc4cccnc4)cc3)CC2)c1 | 1 | nt | nt | -2.2 | nt
CCN(CC)CCNc1ncnc2c1sc1nc(N3CCCC3)c3c(c12)CC(C)(C)OC3 | 56* | i | i | -0.7 | 45*
CCOC(=O)C(=O)N(C)c1c(CC)nc2c(OCCC3CCCCC3)cccn12 | 119* | nt | nt | nt | 7
COc1cc(C(O)c2nc(-c3cccc4cccnc34)cs2)ccc1F (configuration not stated) | 12 | nt | nt | nt | nt
COc1ccc(-c2ccc3[nH]c4c(c3c2)CCN2C(=O)[C@@H]([C@H](C)O)[C@@H](N(C)C(=O)Nc3ccc(F)cc3)C[C@@H]42)cc1 | 29 | nt | nt | nt | nt
COc1ccc(C(=O)O)cc1S(=O)(=O)NCCc1ccccn1 | 4 | i | i | -1.2 | nt
SMILES | TAG inh | CHT inh | CHT PAM | Kir21 inh | TAG conf
O=C(c1ccc(F)cc1)C1CCN(C(=O)NC2CCCCC2)CC1 | 50* | i | i | 0.43 | 29
Cc1c(CCOC(=O)CC23CC4CC(CC(C)(C4)C2)C3)sc[n+]1CC(=O)c1ccccc1 | -4 | i | i | -2.3 | nt
O=C(COc1ccccc1C(=O)O)Nc1cccc2ccccc12 | 3 | nt | nt | nt | nt
COc1ccc(S(=O)(=O)NCc2cccnc2)cc1C | -5 | i | i | -0.97 | nt
O=C(Nc1ccc(C(=O)OC2CCCCC2)cc1)c1ccncc1 | nt | i | i | -0.32 | nt
CCc1c(C2(O)CCCCC2)[nH]c2cnccc12 | 51* | nt | nt | nt | 13
O=C(CCN1C(=O)c2cccc3cccc(c23)C1=O)Nc1ccccc1 | -18 | i | i | -0.76 | nt
COc1ccccc1CNC(=O)Nc1nc(C(N)CCc2ccccc2)cs1 (configuration not stated) | 57* | nt | nt | nt | 35
CCc1ccc(-c2nc(C(N)=O)c3[nH]c(=O)n(-c4ccccc4OC)c3n2)cc1 | 73* | i | i | 0.02 | 91*
CC(C)[C@H](NC(=O)C1CCN(S(=O)(=O)c2ccccc2)CC1)C(=O)NCc1ccco1 | nt | i | i | 2.1 | nt
CC(C)c1ccc(NC(=O)Nc2nc(C(N)COCc3ccccc3)cs2)cc1 (configuration not stated) | 83* | nt | nt | nt | 102*
C=CCOc1ccnc(-c2ccccc2)n1 | nt | i | i | 0.25 | nt
CN1CCC(OC2c3ccccc3CCc3ccccc32)CC1 | -2 | nt | nt | nt | nt
COc1ccc(-n2ccnc2SCC(=O)NC2CCCC2)c(OC)c1 | 71* | i | i | -1.8 | 17
CN1CCN(C(=O)c2ccc(Cc3cn(C)c4ccccc34)nc2)CC1 | 54* | nt | nt | nt | 0
O=C(CCC1CCCC1)Nc1ccc(OCC(=O)N2CCOCC2)cc1 | 51* | i | i | -1.8 | 36
CCCCCCSc1cc(-c2nc3ccc(Cl)cn3c2NC2CCCCC2)ccc1OC | 66* | i | i | -0.5 | 44*
N#Cc1ccc(S(=O)(=O)N2CCc3[nH]c4ccc(F)cc4c3C2)cc1 | 16 | i | i | -1.9 | nt
Cc1cccc(NC(=O)CNC(=O)c2cc(C3CC3)nn2-c2ccccc2)c1C | -10 | nt | nt | nt | nt
Cc1ccc(S(=O)(=O)Nc2ccc(O)c3ncccc23)cc1 | 21 | i | i | -2.3 | nt
COc1cc2c3c(cccc3c1)C(=O)N(CCN1CCCC1)C2=O | 117* | nt | nt | nt | 109*
O=S(=O)(c1ccc(OCC(O)CNC23CC4CC(CC(C4)C2)C3)c(Cl)c1)N1CCOCC1 (configuration not stated) | 59* | i | i | 0.39 | 31
